{
  "source": "PubChem BioAssay (EPA / NIEHS)",
  "key": {"[1]": {"test": "CCTE_Mundy_HCI_Cortical_Synap_Neur_Matur_NeuriteCount: CCTE's Synaptogenesis and Neurite Maturation Assay in rat cortical cells for Neurite Count, Mundy Lab (AID 2284222);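 on outcome: exposure from day 7 to day 12 in vitro with readout at day 12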", "procedure,_shortened": "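Chemical exposure runs DIV 7–12 in rat cortical cultures, glia suppressed by AraC at DIV 5; measurement is at DIV 12. Imaging-derived neurite counts are fitted against DMSO baseline.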"}, "[2]": {"test": "CCTE_Mundy_HCI_Cortical_Synap_Neur_Matur_CellBodySpotCount: CCTE's Synaptogenesis and Neurite Maturation Assay in rat cortical cells for Cell Body Spot Count, Mundy Lab (AID 2284223)", "procedure,_shortened": "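Rat cortical neurons; AraC @ DIV 5; dose + media change DIV 7; fix DIV 12; anti-MAP2/anti-synaptophysin IF, Hoechst; HCI count of soma synaptophysin puncta/neuron; DMSO = negative control.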"}, "[3]": {"test": "CCTE_Mundy_HCI_hNP1_Pro_ResponderAvgInten: CCTE's Proliferation Assay in human neuroprogenitor cells, Mundy Lab (AID 2284224; active means hit-call score of the fitted dose curve at least 0.9, where 1 is the maximum;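 further: human neural progenitor cells hNP1 derived from WA09 embryonic stem cells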)", "procedure,_shortened": "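Proliferation read as average intensity of BrdU-positive cells, imaged at 26.25 h post-dosing: chemical exposure started after 40–44 h culture, BrdU during final 4 h, paraformaldehyde fixation. Positive-direction fit relative to DMSO.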"}, "[4]": {"test": "BSK_BT_PBMCCytotoxicity: PBMC Cytotoxicity Assessment in the BioMAP Diversity Plus: BT Assay (AID 2284225);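 further: PBMC viability measured by Alamar Blue dye reduction fluorescence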", "details": "primary human B cells with PBMC", "procedure,_shortened": "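75,000 cells/well; cpd 1 h → SEB + TSST-1 (20 ng/mL final each) → 90 h → Alamar Blue 6 h → fluor. 546/580 nm. DMSO = neg. control/baseline.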"}, "[5]": {"read-out": "Secreted IgG (sIgG), gene 3500", "test": "BSK_BT_sIgG: BioMAP Diversity Plus: BT Assay for Secreted IgG (sIgG) Biomarker Activity (AID 2284226)", "details": "primary human B cells with PBMC", "procedure,_shortened": "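B cells co-cultured with PBMC were dosed with chemical and secreted IgG quantified by ELISA at 24 h. Activity was fitted in the positive direction relative to DMSO as negative control and baseline.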"}, "[6]": {"test": "BSK_BT_Bcell_Proliferation: Viability Assessment in the BioMAP Diversity Plus: BT Assay for B cell Proliferation (AID 2284227)", "details": "primary human B cells with PBMC", "procedure,_shortened": "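SRB-based protein staining (0.1% SRB after 10% TCA fixation, 560 nm) quantifies proliferation in human B cells co-cultured with PBMC, 72 h post-dosing, with signal gain scored relative to DMSO negative control.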"}, "[7]": {"read-out": "Interleukin 6 (IL6), IL6 (gene 3569)", "test": "BSK_BT_xIL6: BioMAP Diversity Plus: BT Assay for Interleukin 6 (IL6) Biomarker Activity (AID 2284228)", "details": "primary human B cells with PBMC", "procedure,_shortened": "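B cells and peripheral blood mononuclear cells (human primary co-culture) were dosed with chemical, and after 24 h IL-6 released into the medium was measured by Luminex xMAP. Responses were analysed as gain of signal over DMSO control.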"}, "[8]": {"read-out": "Interleukin 17A (IL17A), IL17A (gene 3605)", "test": "BSK_BT_xIL17A: BioMAP Diversity Plus: BT Assay for Interleukin 17A (IL17A) Biomarker Activity (AID 2284229)", "details": "primary human B cells with PBMC", "procedure,_shortened": "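Secreted IL-17A was the measured endpoint, read by Luminex xMAP multiplex in supernatants of a human B cell/PBMC co-culture harvested 24 h after chemical dosing. Signal increase relative to DMSO defined activity.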"}, "[9]": {"read-out": "Tumor necrosis factor (Homo sapiens) (UniProt P01375)", "test": "BSK_BT_xTNFa: BioMAP Diversity Plus: BT Assay for Tumor necrosis factor alpha (TNF-alpha) Biomarker Activity (AID 2284230)", "details": "primary human B cells with PBMC", "procedure,_shortened": "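Compounds were added to a B cell plus PBMC co-culture, and after 24 h secreted TNF-alpha was quantified with Luminex xMAP technology, with responses fitted upward from the DMSO control.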"}},
  "note": "Where “and” joins values, the source holds several entries; their conditions need not be identical. Identical values can stand only once. Results filed as inconclusive are left out. Some compounds were tested as several samples or in several runs, with calls that do not always agree. Calls of active or inactive are those of the source. How the source made its calls, unless noted: active means hit-call score of the fitted dose curve at least 0.9, where 1 is the maximum; inactive means score below 0.9.",
  "data": [
    {"compound": "CC1(c2ccc(Oc3ccccc3)cc2)OC(=O)N(Nc2ccccc2)C1=O", "note": "(stereo unspecified)", "values": [
      {"measurement": "AC50", "setting": "[1]", "result": "59 µM (active)"},
      {"measurement": "AC50", "setting": "[2]", "result": "79.9 µM (active)"},
      {"measurement": "outcome", "setting": "[3]", "result": "inactive"}
    ]},
    {"compound": "CC(C)N(C(=O)COc1nnc(C(F)(F)F)s1)c1ccc(F)cc1", "values": [
      {"measurement": "outcome", "setting": "[1]", "result": "inactive"},
      {"measurement": "outcome", "setting": "[2]", "result": "inactive"},
      {"measurement": "outcome", "setting": "[3]", "result": "inactive"}
    ]},
    {"compound": "O=[N+]([O-])/N=C1\\NCCN1Cc1ccc(Cl)nc1", "values": [
      {"measurement": "outcome", "setting": "[1]", "result": "inactive"},
      {"measurement": "outcome", "setting": "[2]", "result": "inactive"},
      {"measurement": "outcome", "setting": "[3]", "result": "inactive"}
    ]},
    {"compound": "O=C(O)C(F)(F)C(F)(F)C(F)(F)C(F)(F)C(F)(F)C(F)(F)C(F)(F)F", "values": [
      {"measurement": "outcome", "setting": "[1]", "result": "inactive"},
      {"measurement": "outcome", "setting": "[2]", "result": "inactive"},
      {"measurement": "outcome", "setting": "[3]", "result": "inactive"},
      {"measurement": "AC50", "setting": "[4]", "result": "30 µM (active)"},
      {"measurement": "outcome", "setting": "[4]", "result": "inactive"},
      {"measurement": "outcome", "setting": "[5]", "result": "inactive"},
      {"measurement": "AC50", "setting": "[6]", "result": "24 µM (active)"},
      {"measurement": "outcome", "setting": "[6]", "result": "inactive"},
      {"measurement": "outcome", "setting": "[7]", "result": "inactive"},
      {"measurement": "outcome", "setting": "[8]", "result": "inactive"},
      {"measurement": "AC50", "setting": "[9]", "result": "5.95 µM (active)"},
      {"measurement": "outcome", "setting": "[9]", "result": "inactive"}
    ]},
    {"compound": "O=S(=O)(O)C(F)(F)C(F)(F)C(F)(F)C(F)(F)C(F)(F)C(F)(F)C(F)(F)C(F)(F)F", "values": [
      {"measurement": "outcome", "setting": "[1]", "result": "inactive"},
      {"measurement": "outcome", "setting": "[2]", "result": "inactive"},
      {"measurement": "AC50", "setting": "[4]", "result": "24 µM (active) and 33.9 µM (active)"},
      {"measurement": "outcome", "setting": "[4]", "result": "inactive"},
      {"measurement": "outcome", "setting": "[5]", "result": "inactive"},
      {"measurement": "AC50", "setting": "[6]", "result": "19.5 µM (active)"},
      {"measurement": "outcome", "setting": "[6]", "result": "inactive"},
      {"measurement": "outcome", "setting": "[7]", "result": "inactive"},
      {"measurement": "outcome", "setting": "[8]", "result": "inactive"},
      {"measurement": "outcome", "setting": "[9]", "result": "inactive"}
    ]}
  ]
}
